The nature of assay [1]: NCI Yeast Anticancer Drug Screen. Data for the rad50 strain (AID 155).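 Note: 0% = growth of vehicle-only cultures of the same strain.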 The note with it: S. cerevisiae rad50 strain growth inhibition, active compounds read high. In outline: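 Cells are treated with compound, grown, and their growth is then scored against vehicle-only cultures of the same repair-deficient yeast strain.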
Assay [2] can be described thus: NCI Yeast Anticancer Drug Screen. Data for the mec2-1 strain (AID 157). The note with it: S. cerevisiae mec2-1 strain, active compounds read high. In outline:
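Test agents were screened against the mec2-1 yeast strain, with defined DNA repair or cell cycle alteration. Growth was scored as inhibition against vehicle-only controls.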

Assay [3] in a line: NCI Yeast Anticancer Drug Screen. Data for the sgs1 mgt1 strain (AID 161).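 Note: 0% = growth of cultures given vehicle only.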 The settings on record: S. cerevisiae sgs1 mgt1 strain, active compounds read high. Summed up: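 Test agents were incubated with a DNA-repair-mutant yeast strain. Growth was then read and compared against vehicle-treated controls.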
A short description of assay [4]: NCI Yeast Anticancer Drug Screen. Data for the cln2 rad14 strain (AID 165).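 Note: 0% = growth equal to vehicle treated cultures.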 The settings on record: S. cerevisiae cln2 rad14 strain, active compounds read high. Summed up: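 Growth of compound-exposed yeast (cln2 rad14 genotype) measured and expressed as inhibition relative to vehicle.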
The nature of assay [5]: NCI Yeast Anticancer Drug Screen. Data for the bub3 strain (AID 167). The note with it: S. cerevisiae bub3 mutant strain, active compounds read high. In outline: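 Part of a panel of yeast mutants defective in DNA damage repair or cell cycle regulation. Each strain is grown with compound, and inhibition is calculated relative to solvent-treated cultures.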
A short description of assay [6]: NCI Yeast Anticancer Drug Screen. Data for the mlh1 rad18 strain (AID 175). The settings on record: S. cerevisiae mlh1 rad18 strain growth inhibition, active compounds read high. In outline:
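In this whole-cell yeast screen, a strain with altered DNA damage repair is challenged with compound, and its growth is measured against matched vehicle-treated controls.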

[7] abbreviates: at 5.0 µM (retest, dose inferred, filed as 0.5).
The mark [8] stands for this setting: at 50.0 µM (retest, dose inferred, filed as 5.0).

Each structure is given as a SMILES string. This is part of a sample that, as a whole, favours compounds with a hit. Of some 79,000 tested, about 15% had one in any assay. Values without a mark were called inactive. Activity calls are given as the source filed them. Cut-off read from the data, not from the text of the source: active = growth inhibition above about 70%; inactive = the rest.

For `Cc1c2c(c(C)c3ccncc13)S(=O)(=O)c1ccccc1-2`, the growth inhibition in assay [1] (setting [7]) is 88% (active); in assay [1] (setting [8]), 87% (active); in assay [1] (at 50.0 µM) it was 94.3% (active); in assay [2] (setting [7]) it was 52%; in assay [2] (setting [8]), 69%; in assay [2] (at 50.0 µM), 36.2%. In addition, the growth inhibition in assay [3] (setting [7]) is 38%; in assay [3] (setting [8]), 65%; in assay [3] (at 50.0 µM), 55.3%; in assay [4] (setting [7]) it was 39%; in assay [4] (setting [8]), 36%; in assay [4] (at 50.0 µM), 28.9%. The growth inhibition in assay [5] (setting [7]) was 41%; in assay [5] (setting [8]), 33%; in assay [5] (at 50.0 µM) it was 55%; in assay [6] (setting [7]) it was 75% (active); in assay [6] (setting [8]), 85% (active); in assay [6] (at 50.0 µM), 79.9% (active).

Regarding `O=c1[nH]c(=S)[nH]c(-c2ccccc2)c1Cc1c(O)ccc2ccccc12`, the growth inhibition in assay [1] (setting [7]) was -15%; in assay [1] (setting [8]), 74% (active); in assay [1] (at 50.0 µM), 88.7% (active); in assay [2] (setting [7]), 32%; in assay [2] (setting [8]), 40%; in assay [2] (at 50.0 µM), 89.6% (active). Besides, the growth inhibition in assay [3] (setting [7]) is -10%; in assay [3] (setting [8]) it was 65%; in assay [3] (at 50.0 µM) it was 84.3% (active); in assay [4] (setting [7]) it was -17%; in assay [4] (setting [8]) it was 41%; in assay [4] (at 50.0 µM), 75.2% (active). The growth inhibition in assay [5] (setting [7]) was -15%; in assay [5] (setting [8]) it was 57%; in assay [5] (at 50.0 µM), 80.8% (active); in assay [6] (setting [7]), -4%; in assay [6] (setting [8]), 60%; in assay [6] (at 50.0 µM), 79.7% (active).

In the case of `CC(=O)OC1(c2ccccc2)N=C(c2ccccc2)N=C1c1ccccc1` (configuration not stated), the growth inhibition was 13% in assay [1] (setting [7]); 28% in assay [1] (setting [8]); 28.9% in assay [1] (at 50.0 µM); 4% in assay [2] (setting [7]); 13% in assay [2] (setting [8]); 19.1% in assay [2] (at 50.0 µM). Also, the growth inhibition in assay [3] (setting [7]) is 6%; in assay [3] (setting [8]), 37%; in assay [3] (at 50.0 µM), 65.8%; in assay [4] (setting [7]), 13%; in assay [4] (setting [8]) it was 28%; in assay [4] (at 50.0 µM), 38.3%. The growth inhibition in assay [5] (setting [7]) is 13%; in assay [5] (setting [8]), 24%; in assay [5] (at 50.0 µM), 41.9%; in assay [6] (setting [7]), 3%; in assay [6] (setting [8]), 39%; in assay [6] (at 50.0 µM), 70.1% (active).

As to `OC1(C2CCCCC2)c2ccccc2Cc2ccccc21`, the growth inhibition was 6% in assay [1] (setting [7]); 80% (active) in assay [1] (setting [8]); 97.2% (active) in assay [1] (at 50.0 µM); 13% in assay [2] (setting [7]); 76% (active) in assay [2] (setting [8]); 98% (active) in assay [2] (at 50.0 µM). Besides, the growth inhibition was 12% in assay [3] (setting [7]); 93% (active) in assay [3] (setting [8]); 96.4% (active) in assay [3] (at 50.0 µM); -1% in assay [4] (setting [7]); 86% (active) in assay [4] (setting [8]); 95.4% (active) in assay [4] (at 50.0 µM). Further, the growth inhibition in assay [5] (setting [7]) was 9%; in assay [5] (setting [8]) it was 90% (active); in assay [5] (at 50.0 µM), 96.8% (active); in assay [6] (setting [7]), 7%; in assay [6] (setting [8]), 90% (active); in assay [6] (at 50.0 µM), 97% (active).

Regarding `O=C(Cc1ccc2c(c1)OCO2)c1ccc(O)cc1O`, the growth inhibition in assay [1] (setting [7]) is 6%; in assay [1] (setting [8]) it was 84% (active); in assay [1] (at 50.0 µM), 97.4% (active); in assay [2] (setting [7]), 1%; in assay [2] (setting [8]) it was 93% (active); in assay [2] (at 50.0 µM), 98.4% (active). The growth inhibition in assay [3] (setting [7]) is 9%; in assay [3] (setting [8]) it was 85% (active); in assay [3] (at 50.0 µM), 96.7% (active); in assay [4] (setting [7]), 6%; in assay [4] (setting [8]) it was 84% (active); in assay [4] (at 50.0 µM) it was 96.1% (active). The growth inhibition in assay [5] (setting [7]) is 10%; in assay [5] (setting [8]), 90% (active); in assay [5] (at 50.0 µM), 97.2% (active); in assay [6] (setting [7]) it was 5%; in assay [6] (setting [8]) it was 88% (active); in assay [6] (at 50.0 µM) it was 96.5% (active).

On to `C#CCNCc1ccccc1`, for which the growth inhibition in assay [1] (setting [7]) is 18%; in assay [1] (setting [8]) it was 63%; in assay [1] (at 50.0 µM), 66.8%; in assay [2] (setting [7]) it was 18%; in assay [2] (setting [8]) it was 47%; in assay [2] (at 50.0 µM), 35.5%. The growth inhibition is 11% in assay [3] (setting [7]); 63% in assay [3] (setting [8]); 89% (active) in assay [3] (at 50.0 µM); 0% in assay [4] (setting [7]); 32% in assay [4] (setting [8]); 29.4% in assay [4] (at 50.0 µM). The growth inhibition in assay [5] (setting [7]) is 5%; in assay [5] (setting [8]) it was 78% (active); in assay [5] (at 50.0 µM), 76.8% (active); in assay [6] (setting [7]), -4%; in assay [6] (setting [8]), 49%; in assay [6] (at 50.0 µM), 58.8%.

Take `O.O.O=C(O)C(O)C(O)C(OC1OC(CO)C(O)C(O)C1O)C(O)CO.O=C(O)C(O)C(O)C(OC1OC(CO)C(O)C(O)C1O)C(O)CO.[NH-]C1CCCCC1[NH-].[Pt+2]` (configuration not stated): the growth inhibition in assay [1] (setting [7]) was -6%; in assay [1] (setting [8]) it was 39%; in assay [1] (at 50.0 µM) it was 95.1% (active); in assay [2] (setting [7]), -6%; in assay [2] (setting [8]), 21%; in assay [2] (at 50.0 µM), 99.6% (active). For the same compound, the growth inhibition was 0% in assay [3] (setting [7]); 50% in assay [3] (setting [8]); 99.7% (active) in assay [3] (at 50.0 µM); 2% in assay [4] (setting [7]); 12% in assay [4] (setting [8]); 73.2% (active) in assay [4] (at 50.0 µM). Further, the growth inhibition is -2% in assay [5] (setting [7]); -2% in assay [5] (setting [8]); 99.4% (active) in assay [5] (at 50.0 µM); -6% in assay [6] (setting [7]); 32% in assay [6] (setting [8]); 99.2% (active) in assay [6] (at 50.0 µM).

`NC(=S)N/N=C1/C(=O)c2cccc3cccc1c23`: the growth inhibition is 10% in assay [1] (setting [7]); 96% (active) in assay [1] (setting [8]); 91.8% (active) in assay [1] (at 50.0 µM); -2% in assay [2] (setting [7]); 78% (active) in assay [2] (setting [8]); 0.1% in assay [2] (at 50.0 µM). Moreover, the growth inhibition in assay [3] (setting [7]) is 1%; in assay [3] (setting [8]), 80% (active); in assay [3] (at 50.0 µM), 66.7%; in assay [4] (setting [7]) it was -9%; in assay [4] (setting [8]), 65%; in assay [4] (at 50.0 µM), -26.7%. Further, the growth inhibition in assay [5] (setting [7]) was 9%; in assay [5] (setting [8]), 65%; in assay [5] (at 50.0 µM), 7.65%; in assay [6] (setting [7]), 6%; in assay [6] (setting [8]), 90% (active); in assay [6] (at 50.0 µM), 70.5% (active).

For `c1ccc2c(c1)[nH]c1cc3ccncc3cc12`, the growth inhibition is -45% in assay [1] (setting [7]); 90% (active) in assay [1] (setting [8]); 79.3% (active) in assay [1] (at 50.0 µM); -30% in assay [2] (setting [7]); 29% in assay [2] (setting [8]); 46.9% in assay [2] (at 50.0 µM). The growth inhibition was -24% in assay [3] (setting [7]); 52% in assay [3] (setting [8]); 45.6% in assay [3] (at 50.0 µM); -13% in assay [4] (setting [7]); 42% in assay [4] (setting [8]); 34.7% in assay [4] (at 50.0 µM). The growth inhibition in assay [5] (setting [7]) is -49%; in assay [5] (setting [8]), 51%; in assay [5] (at 50.0 µM) it was 34.5%; in assay [6] (setting [7]), -75%; in assay [6] (setting [8]), 56%; in assay [6] (at 50.0 µM), 61.7%.

Source of the values: PubChem BioAssay (NCI).
